We go through 55 molecules from ChEMBL document CHEMBL4513216, “Probing the Open Global Health Chemical Diversity Library for Multistage-Active Starting Points for Next-Generation Antimalarials” (ACS Infect Dis, 2020).

Molecules are shown by their SMILES. The campaign covered roughly 69,000 compounds. About 8,600 (12%) showed an effect of 50% or more. The full list was thinned out, with strong results kept by preference.

For this assay, the system named is Plasmodium berghei. The assay is described as follows: Screen against P. berghei liver stage (PbLuc), transformed with Luciferase, at 10uM. Type of assay: functional, HepG2. The conditions noted are these: tested at 10 uM.
Consider `Cc1ccc(N2CCOCC3(CCCN(c4ncc(F)cn4)C3)C2)nn1` (stereo not given), for which the INHIBITION was found to be 14.6%. Under `C=c1ccoc1=C1NN=C(CNCCn2cc(C)cn2)O1` stands -25.9%. As to `Cc1ccc(C(=O)N2C[C@H]3CCC[C@@]3(COCc3ccncc3)C2)cn1`, the INHIBITION is listed as 43.9%. Regarding `CN(C)CCN1CCO[C@H]2CCN(C(=O)c3cccs3)CC[C@@H]21`, the INHIBITION was found to be 54.1%. Under `CCc1nnc2n1CCN(C(=O)CN(C)Cc1ccccc1)C2` stands 20.1%; under `CSCCC(C)(O)CNS(=O)(=O)Cc1ccc(F)cc1` (stereo not given), 44.9%; under `Cc1cc(CN2CCN(C(=O)NC(C)c3cccs3)CC2)on1` (stereo not given), 38.9%.

`CN(C)C(=O)N1CC[C@@H](O)[C@@H]1Cc1ccccc1`: the INHIBITION came to -14.7%. With `CC(C)(O)CN1CCN(C(=O)COCC2CC2)CC1`, the INHIBITION is -38.8%. In the case of `COc1ccccc1N1CCN(C(=O)c2ccoc2)CC1`, the INHIBITION is recorded as -17.4%. For `CC(C)COC(=O)N1CCN(C(=O)c2ccc3nccn3c2)CC1`, the INHIBITION amounted to 50.1%. Regarding `CCS(=O)(=O)Cc1nc(-c2cnn3c(C)cc(C)nc23)no1`, the INHIBITION is given as 70.5%.

`COCCN1CC[C@H](OC)[C@@H]1Cc1ccccc1`: the INHIBITION was 10%.

On to `CCn1ncc2c1C(COC)CN(Cc1cccnc1)C2` (stereo not given), for which the INHIBITION was determined as -67.6%. Take `CCC(C(=O)NC1CCCCC1)n1ccc2ncccc2c1=O` (stereo not given): the INHIBITION is recorded as -4.12%. On to `COc1ccc(-c2ncccc2C(=O)N2C[C@@H]3CC[C@H]2C3)cn1`, for which the INHIBITION amounted to 29.1%. As for `Cc1csc(NC(=O)CN(C)CC2CCCN2c2cccnn2)n1` (stereo not given), the INHIBITION is 48.5%.

For the molecule `CN(C)C(=O)CN1CCOCC2(CCN(CC3CCOCC3)CC2)C1`, the INHIBITION is given as 34.9%. On to `Cc1ccc(C(C)(C)CNC(=O)NC(C)Cn2cncn2)cc1` (stereo not given), for which the INHIBITION turned out to be 61.1%.

Turning to `CC(C)c1ncc(CN2CCC(c3n[nH]cc3C(=O)N(C)C)C2)cn1` (stereo not given), the INHIBITION amounted to 10.9%. Regarding `Cc1cnn(CC2CCCCN2C(=O)c2n[nH]c3ccccc23)c1` (stereo not given), the INHIBITION is given as -43.5%. On to `CCc1n[nH]c(C(=O)N2CCCC3(CN(C)C(=O)O3)C2)c1C` (stereo not given), for which the INHIBITION turned out to be 45.2%. In the case of `COc1ccc(NC(=O)c2cccc(CN3CCCC3C)c2)cc1OC` (stereo not given) it was 42.6%. Take `CCCc1cc(NC2CCc3nc(C)nn3C2)n2ncnc2n1` (stereo not given): the INHIBITION worked out at -2.23%. With `CCOCC1CC2(CCN(C(=O)c3ccccn3)CC2)CO1` (stereo not given), the INHIBITION is recorded as 32.4%.

For `O=C(O)CNC(=O)Cc1csc(-c2cccc(Cl)c2)n1`, the INHIBITION turned out to be 44.9%.

Consider `Cc1nc(COc2ccc(OCC(N)=O)cc2)oc1C`, for which the INHIBITION was -120%. With `Cc1ccc(OCCC(=O)N(C)CC(=O)Nc2cc(C)on2)c(C)c1`, the INHIBITION is listed as 52.2%.

Take `Cc1noc(C)c1CNCC1COCc2c(-c3ccsc3)nnn2C1` (stereo not given): the INHIBITION is given as -57.1%. With `CC(=O)N1CCN(C(=O)CCCc2nc(C(C)C)no2)CC1`, the INHIBITION amounted to -8.61%. With `O=C(NCC(F)F)c1ccc(S(=O)(=O)N2CCCC(O)C2)cc1` (stereo not given), the INHIBITION is on record as 37.3%. As to `O=C(NCC(O)c1ccc(F)cc1F)c1cccnc1O` (stereo not given), the INHIBITION turned out to be 38.3%.

On to `CCOCCN1CCN(CC(O)c2ccc(C(F)(F)F)cc2)CC1` (stereo not given), for which the INHIBITION is 24%. With `COc1ccc2c(ccn2CCC(=O)Nc2nc[nH]n2)c1`, the INHIBITION is reported as 29.9%.

On to `COc1ccc(C(=O)C2CCCN(c3cc(N)ncn3)C2)c(C)c1` (stereo not given), for which the INHIBITION is listed as 60.1%. In the case of `Cc1nc[nH]c1CN1C[C@H]2CC[C@@H](C1)N(C(=O)c1cnn(C)c1)C2` it was 10.7%; in that of `O=C(CNc1cccc(S(=O)(=O)C(F)F)c1)NCc1ccco1`, 51.7%.

Turning to `O=C(c1cccc(S(=O)(=O)NC[C@@H]2C[C@H](F)CN2)c1)N1CCCCC1`, the INHIBITION came to 46.1%. Take `CC(C)N(C)S(=O)(=O)c1ccc2c(c1)CCN(C(=O)c1ccccn1)C2`: the INHIBITION came out at -12.1%. In the case of `Cc1cnn(CCC(=O)N2CCN(c3nccs3)CC2)c1` it was 23.5%; in that of `COc1cccc(CNCc2ccnc(N3CCOCC3)c2)c1OC`, 50.5%; in that of `NC(=O)Cn1cc(NC(=O)N2CCC(c3ccccc3)CC2)cn1`, 31.65%.

As to `CS(=O)(=O)N1CCC2(CC1)CC(Oc1ccccn1)CO2` (stereo not given), the INHIBITION is recorded as 10.7%. For the molecule `COCC1Cn2nnc(-c3cnn(C)c3)c2CN1Cc1ccco1` (stereo not given), the INHIBITION worked out at 11.8%.

As to `COCc1nc(CNC2CCCc3c2cnn3C(C)(C)C)cs1` (stereo not given), the INHIBITION is on record as 2.02%.

As to `Cc1ncnc2c1CCN(C(=O)c1cccn1C)CC2`, the INHIBITION is on record as -0.388%. As for `Cc1ccc(C(=O)N2CCCCC2CNC(N)=O)cc1F` (stereo not given), the INHIBITION is listed as 44.3%. In the case of `Cc1ccnn1CCC(=O)N1CCN(C2CCc3ccccc3C2)CC1` (stereo not given), the INHIBITION was -5.08%.

In the case of `O=C(c1ccc(NCc2cccc(F)c2)cc1)N1CCC(CO)CC1`, the INHIBITION was determined as -92.5%. Under `CCN(C(=O)CN1CCCC1c1c(C)nn(C)c1OC)C1CC1` (stereo not given) stands -23.3%; under `OCC1(Cc2ccc(Cl)cc2)CCN(Cc2cccnc2)CC1`, 92%; under `Cc1cc(C)cc(N2CCN(C(=O)CCN3C[C@H]4CC[C@@H]3C4)CC2=O)c1`, 22.1%.

As to `O=C(c1cnc(-c2cnccn2)s1)N1CCCC(n2cccn2)C1` (stereo not given), the INHIBITION amounted to 10%.

`CSc1ccc(C(=O)N2CC(=O)N(Cc3cccs3)CC(O)C2)cc1` (stereo not given): the INHIBITION is 19.2%. Take `Cc1cnn(CCNCC(O)c2ccc(C(F)(F)F)cc2)c1` (stereo not given): the INHIBITION came out at 23.3%.
